From PubChem BioAssay (NCATS)
Records with an inconclusive call do not appear. Calls of active or inactive are those of the source. Calls follow the shape of the dose curve; as a rule, active = well fitted curve in the direction sought with a large enough effect; inconclusive = small, poorly fitted or top-dose-only effect, or another doubt; inactive = no such curve, though single readings can be large; an effect the other way counts as inactive or inconclusive. *1 amine or outer side, *2 acyl side, *3 side chain or, on linkers, in order; H or OH if unused. Where a SMILES comes first, the peptide text is derived from it. Bridges are numbered along the chain shown (N, C = ends). [ ]: non-standard residue; d: D form. The star is where a group is joined. ξ: configuration not given here. X10 = NC1=NCCC(C(N[*:1])C(=O)[*:2])N1; ΔAla(3-NHCONH2) = NC(=O)NC=C(N)C(=O)O; ξβ3hOrn = NCCCC(N)CC(=O)*; Dap = NC[CH](N)C(=O)O

Assays:
[1] = qHTS assay for measurement of the activity of small molecule inhibitors on Zika virus induced Caspase-3 activity in human iPSC derived neural progenitor cells (hNPCs) (AID 1224857); also: % of control where 0% means no effect; nearly all actives have a fitted effect of over 65% in size
Method in brief: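 In medium with heparin 2 ug/ml and cyclopamine 2 uM, hNPCs (350 cells/well) received compound for one hour and then Zika virus at 2 FFU/cell; caspase activity was measured by Caspase-Glo 3/7 luminescence 6 h post-infection.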

[2] = qHTS assay for measurement of the activity of small molecule inhibitors on Zika virus induced Caspase-3 activity in human astrocytoma cells (AID 1224859);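 also: plate controls were ZIKV-infected untreated cells for no effect and uninfected cells for full effect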
Method in brief: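 A cell-based luminescent caspase-3/7 assay used SNB-19 cells infected with ZIKV (2 FFU/cell) for 6 h following 1 h compound pretreatment.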

[3] = NS1 protein of Zika virus - qHTS assay to identify small molecule inhibitors in human HEK 293 cells (AID 1347053);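 also: series mostly up to about 46 µM; plate controls were infected untreated cells for no effect and uninfected cells for full effect; nearly all actives have a fitted effect of over 55% in size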
Method in brief: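 In this cell-based screen, HEK 293 cultures received compound for one hour before Zika MR766 at MOI = 0.5. NS1 was quantified 24 hours later by TR-FRET, normalized to virus-free wells and infected wells.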

[4] = qHTS of pediatric cancer cell lines to identify multiple opportunities for drug repurposing: Primary screen for TC32 cells (AID 1347089); also: % is scaled to controls: 0 for no effect and ±100 for the full control effect; nearly all actives have a fitted effect of over 60% in size
Method in brief: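 qHTS, TC32, 48 h drug treatment, CellTiter-Glo luminescence as a proxy for metabolically active cells; primary top concentration 46 µM (MIPE 11-pt, NPC 8-pt); confirmatory 11-pt.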

[5] = qHTS of pediatric cancer cell lines to identify multiple opportunities for drug repurposing: Primary screen for DAOY cells (AID 1347090);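 also: series mostly up to about 46 µM; plate controls were DMSO for no effect and bortezomib for full effect; nearly all actives have a fitted effect of over 55% in size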
Method in brief: (§1)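 Cell viability, CellTiter-Glo luminescence; 500-1,000 cells/well, 8- or 11-point titration, 48 h compound exposure at 37 degrees C, 5% CO2. Controls: DMSO neutral, bortezomib 2.3 µM final as positive.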

[6] = qHTS of pediatric cancer cell lines to identify multiple opportunities for drug repurposing: Primary screen for SJ-GBM2 cells (AID 1347091);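 also: plate controls were DMSO neutral control for no effect and bortezomib for full effect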
Method in brief: as §1

[7] = qHTS of pediatric cancer cell lines to identify multiple opportunities for drug repurposing: Primary screen for A673 cells (AID 1347092); also: % is scaled to controls: 0 for no effect and ±100 for the full control effect; nearly all actives have a fitted effect of over 45% in size
Method in brief: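 Luminescence from CellTiter-Glo, taken after 15 min at room temperature, served as the proxy for metabolically active cells following 48 h treatment. Both potency and efficacy were taken from curves fitted to the titration data.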

[8] = qHTS of pediatric cancer cell lines to identify multiple opportunities for drug repurposing: Primary screen for SK-N-MC cells (AID 1347093);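 also: series mostly up to about 46 µM; plate controls were DMSO neutral control for no effect and bortezomib for full effect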
Method in brief: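 Metabolically active cells were quantified by ATP-dependent luminescence (CellTiter-Glo, 15 min at room temperature) following 48 h treatment. Cells had been plated at 500-1,000 per well and settled for 5 h beforehand.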

[9] = qHTS of pediatric cancer cell lines to identify multiple opportunities for drug repurposing: Primary screen for BT-37 cells (AID 1347094);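 also: series mostly up to about 57 µM; plate controls were DMSO for no effect and bortezomib for full effect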
Method in brief: (§2)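 Plated cells (500-1,000 per well, growth media) were allowed to settle for 5 hours, treated with compound dilutions for 48 hours, then lysed with CellTiter-Glo for 15 min at room temperature before luminescence reading.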

[10] = qHTS of pediatric cancer cell lines to identify multiple opportunities for drug repurposing: Primary screen for NB-EBc1 cells (AID 1347095);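 also: plate controls were DMSO neutral control for no effect and bortezomib for full effect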
Method in brief: as §2

[11] = qHTS of pediatric cancer cell lines to identify multiple opportunities for drug repurposing: Primary screen for U-2 OS cells (AID 1347096);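 also: plate controls were DMSO wells for no effect and bortezomib positive control wells for full effect; nearly all actives have a fitted effect of over 50% in size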
Method in brief: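 Cells (500-1,000/well) rested 5 h, then received compounds for 48 h; metabolically active cells were measured by CellTiter-Glo luminescence. Final concentrations spanned up to 46 µM (MIPE, 11-point) or 0.59 nM-46 µM (NPC, 8-point) in primary screens, 11-point in follow-ups.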

[12] = qHTS of pediatric cancer cell lines to identify multiple opportunities for drug repurposing: Primary screen for Saos-2 cells (AID 1347097); also: % is scaled to controls: 0 for no effect and ±100 for the full control effect; nearly all actives have a fitted effect of over 40% in size
Method in brief: as §2

CCN(CC)CC(=O)Nc1c(C)cccc1C(=O)OC
inactive: Potency [1] | outcome [2] | Potency [3] | Potency [4] | Potency [5] | Potency [6] | Potency [7] | Potency [8] | Potency [9] | Potency [10] | Potency [11]

CC(C)(C)c1cc(C=O)cc(C(C)(C)C)c1O
inactive: Potency [1] | outcome [2] | Potency [3] | Potency [4] | Potency [5] | Potency [6] | Potency [7] | Potency [8] | Potency [9] | Potency [10] | Potency [11]

CC(C)(Oc1ccc(Cl)cc1)C(=O)OCCCOC(=O)C(C)(C)Oc1ccc(Cl)cc1
inactive: Potency [1] | outcome [2] | Potency [3] | Potency [4] | Potency [5] | Potency [6] | Potency [7] | Potency [8] | Potency [9] | Potency [10] | Potency [11] | Potency [12]

O=C1Cc2cc(Cl)ccc2N1
inactive: Potency [1] | outcome [2] | Potency [3] | Potency [4] | Potency [5] | Potency [6] | Potency [7] | Potency [8] | Potency [9] | Potency [10] | Potency [11] | Potency [12]

CC1(C)OC(=O)Nc2ccc(Br)cc21
inactive: Potency [1] | outcome [2] | Potency [3] | Potency [4] | Potency [5] | Potency [6] | Potency [7] | Potency [8] | Potency [9] | Potency [10] | Potency [11] | Potency [12]

CC(NN)c1ccccc1 (stereo not drawn)
inactive: Potency [1] | outcome [2] | Potency [3] | Potency [4] | Potency [5] | Potency [6] | Potency [7] | Potency [8] | Potency [9] | Potency [10] | Potency [11] | Potency [12]

NCCCC(N)CC(=O)NCC1NC(=O)C(CO)NC(=O)C(N)CNC(=O)C(C2CCN=C(N)N2)NC(=O)C(=CNC(N)=O)NC1=O (stereo not drawn) (H-[Dap]S[Dap](ξβ3hOrn)[ΔAla(3-NHCONH2)][X10]; lactam 1-C; configuration not given here)
inactive: activity change, negative = inhibition [1] 2.09% [at 0.568 µM] | activity change, negative = inhibition [2] -8.34% [at 0.568 µM] | activity change, negative = inhibition [3] 1.27% [at 0.593 µM] | activity change, negative = cytotoxic [4] 5.9% [at 0.594 µM] | activity change, negative = cytotoxic [5] 6.38% [at 0.597 µM] | activity change, negative = cytotoxic [6] 34.8% [at 0.597 µM] | activity change, negative = cytotoxic [7] -4.68% [at 0.597 µM] | activity change, negative = cytotoxic [8] -13.5% [at 0.597 µM] | activity change, negative = cytotoxic [9] 18% [at 0.745 µM] | activity change, negative = cytotoxic [10] 29.4% [at 0.597 µM] | activity change, negative = cytotoxic [11] 13.6% [at 0.597 µM] | activity change, negative = cytotoxic [12] 29.1% [at 0.597 µM]

Nc1ccc([N+](=O)[O-])c(C(F)(F)F)c1
inactive: Potency [1] | outcome [2] | Potency [3] | Potency [4] | Potency [5] | Potency [6] | Potency [7] | Potency [8] | Potency [9] | Potency [10] | Potency [11] | Potency [12]

Cc1coc2ccccc2c1=O
inactive: Potency [1] | outcome [2] | Potency [3] | Potency [4] | Potency [5] | Potency [6] | Potency [7] | Potency [8] | Potency [9] | Potency [10] | Potency [11] | Potency [12]

C/C(=N\O)[C@@H](C)NCC(C)(C)CN[C@H](C)/C(C)=N/O
inactive: Potency [1] | outcome [2] | Potency [3] | Potency [4] | Potency [5] | Potency [6] | Potency [7] | Potency [8] | Potency [9] | Potency [10] | Potency [11] | Potency [12]

O=C(O)CCCC[P+](c1ccccc1)(c1ccccc1)c1ccccc1
inactive: Potency [1] | outcome [2] | Potency [3] | Potency [4] | Potency [5] | Potency [6] | Potency [7] | Potency [8] | Potency [9] | Potency [10] | Potency [11] | Potency [12]

NS(=O)(=O)c1ccc(N2CCCCS2(=O)=O)cc1
inactive: Potency [1] | outcome [2] | Potency [3] | Potency [4] | Potency [5] | Potency [6] | Potency [7] | Potency [8] | Potency [9] | Potency [10] | Potency [11] | Potency [12]

Fc1ccc(C(c2ccc(F)cc2)N2CCNCC2)cc1
inactive: Potency [1] | outcome [2] | Potency [3] | Potency [4] | Potency [5] | Potency [6] | Potency [7] | Potency [8] | Potency [9] | Potency [10] | Potency [11] | Potency [12]

Cc1onc(-c2c(Cl)cccc2Cl)c1C(=O)Cl
inactive: Potency [1] | outcome [2] | Potency [3] | Potency [4] | Potency [5] | Potency [6] | Potency [7] | Potency [8] | Potency [9] | Potency [10] | Potency [11] | Potency [12]

CNC(=O)c1c(I)c(NC(C)=O)c(I)c(C(=O)O)c1I
inactive: Potency [1] | outcome [2] | Potency [3] | Potency [4] | Potency [5] | Potency [6] | Potency [7] | Potency [8] | Potency [9] | Potency [10] | Potency [11] | Potency [12]

Cc1cc(=O)oc2cc(O[C@@H]3SC[C@@H](O)[C@H](O)[C@H]3O)ccc12
inactive: Potency [1] | outcome [2] | Potency [3] | Potency [4] | Potency [5] | Potency [6] | Potency [7] | Potency [8] | Potency [9] | Potency [10] | Potency [11] | Potency [12]

C#CC(C)(CC)OC(=O)c1ccccc1C(=O)O (stereo not drawn)
inactive: Potency [1] | outcome [2] | Potency [3] | Potency [4] | Potency [5] | Potency [6] | Potency [7] | Potency [8] | Potency [9] | Potency [10] | Potency [11] | Potency [12]

C[C@H]1C[C@H](O)c2ccsc2S1(=O)=O
inactive: Potency [1] | outcome [2] | Potency [3] | Potency [4] | Potency [5] | Potency [6] | Potency [7] | Potency [8] | Potency [9] | Potency [10] | Potency [11] | Potency [12]

C/C(=C1\CCOC(=O)S1)N(C=O)Cc1cnc(C)nc1N
inactive: Potency [1] | outcome [2] | Potency [3] | Potency [4] | Potency [5] | Potency [6] | Potency [7] | Potency [8] | Potency [9] | Potency [10] | Potency [11] | Potency [12]

CC1(C)O[C@@H]2C[C@H]3[C@@H]4CCC5=CC(=O)C=C[C@]5(C)[C@@]4(F)[C@@H](O)C[C@]3(C)[C@]2(C(=O)CO)O1
inactive: Potency [1] | outcome [2] | Potency [3] | Potency [4] | Potency [5] | Potency [6] | Potency [7] | Potency [8] | Potency [9] | Potency [10] | Potency [11] | Potency [12]
